High-throughput results from PubChem.
In the library only some 3.3% were active in any assay of this set; here they are far more common.
UHRF1 MBD2 ctr: UHRF1 methylated DNA binding inhibitors, primary screen, counter-screen for MBD2 inhibitor project, biochemical, TR-FRET, human UHRF1, single concentration; 370,000 tested, 0.75% active; AID 687016, 2013; UHRF1 binding to methylated oligo; inhibition, % at 4.4 µM; E3 ubiquitin-protein ligase UHRF1 (Homo sapiens), Q96T88; in the data active means inhibition above about 21%;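 further: UHRF1 SRA domain binding a hemimethylated CpG hairpin DNA probe; 0% = median of test compound wells and 100% = reference inhibitor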
PfG6PD inh: PfG6PD enzyme inhibitors, primary screen, biochemical, fluorescence intensity, uHTS | glucose-6-phosphate dehydrogenase-6-phosphogluconolactonase (Plasmodium falciparum 3D7) | PfGluPho enzyme, NADPH resazurin-diaphorase fluorescence | inhibition, % at 20 µM | 350,000 tested, 0.78% active | AID 504690, 2011;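 active means inhibition reaching at least a set limit at 20 µM in the primary screen, cut at about 59% in these data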;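 further: 0% = DMSO wells with substrate and 100% = DMSO wells lacking glucose-6-phosphate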
PfM18AAP inh: PfM18AAP inhibitors, malaria aminopeptidase, primary screen, biochemical, QFRET, recombinant enzyme; M18 aspartyl aminopeptidase (Plasmodium falciparum 3D7); AID 1822, 2009; inhibition, % at 7.35 µM; 290,000 tested, 1.2% active; H-Glu-NHMec fluorogenic cleavage;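 active means inhibition above the campaign mean inhibition over all tested compounds plus 3 SD, cut at about 28% in these data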;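 further: 0% = plate median of test compound wells and 100% = 2 mM ZnCl2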
MBD2 DNA inh: inhibitors of MBD2 binding to methylated DNA, primary screen, biochemical, TR-FRET, DNA-binding domain, human; inhibition, % at 4.4 µM; AID 686964, 2013; MBD2 binding to methylated oligonucleotide; 370,000 tested, 0.31% active; Methyl-CpG-binding domain protein 2 (Homo sapiens), Q9UBB5; in the data active means inhibition above about 13%
PRMT1 inh: PRMT1 methyltransferase inhibitors, primary screen, biochemical, fluorescence polarization; Protein arginine N-methyltransferase 1 (Homo sapiens), Q99873; recombinant PRMT1, activity-based probe fluorescence polarization; inhibition, % at 2.79 µM; 370,000 tested, 1.3% active; AID 652257, 2013;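 active means inhibition above about 21% made by adding two undisclosed values, limit read from the data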
* marks the source's active call; other numbers are inactive results.

`COc1cc(C(Nc2ccccn2)c2ccc3ccc(C)nc3c2O)cc(OC)c1O` (stereo not drawn) gave PfG6PD inh 59 and PfM18AAP inh 30*.
Screening COc1cccc(CN2CCc3[nH]c(=S)[nH]c(=O)c3C2)c1 returned UHRF1 MBD2 ctr -2, PfG6PD inh 1, PfM18AAP inh 30*, MBD2 DNA inh 2 and PRMT1 inh 0.
Screening O=C(Oc1ccc(C(=S)N2CCOCC2)cc1)c1ccccc1F returned UHRF1 MBD2 ctr -2, PfG6PD inh 7, PfM18AAP inh 29*, MBD2 DNA inh -5 and PRMT1 inh 0.
For N#C/C=C1/NC(=O)c2ccccc2S1 the results were UHRF1 MBD2 ctr -1, PfG6PD inh 0, PfM18AAP inh 29*, MBD2 DNA inh 5 and PRMT1 inh 19.
For Cc1ccc(S(=O)(=O)N(C)CC(=O)NNC(=O)CCNS(=O)(=O)c2cccc(C)c2)cc1 the results were UHRF1 MBD2 ctr 34*, PfG6PD inh -4, MBD2 DNA inh 2 and PRMT1 inh 1.
For COc1ccc(CNC(=O)C[C@H]2C[C@H](C(=O)N3CCCCC3)[C@@]3(C)c4[nH]c5ccc(Cl)cc5c4CCN3C2=O)cc1OC the results were UHRF1 MBD2 ctr 21*, PfG6PD inh 21, MBD2 DNA inh 11 and PRMT1 inh 2.
`CCN(CC(=O)NCc1ccc(F)cc1)C(=O)C(C)Oc1cccc(Cl)c1` (stereo not drawn) gave UHRF1 MBD2 ctr 23*, PfG6PD inh 8, MBD2 DNA inh 10 and PRMT1 inh 2.
Screening C[N+]1=C(N)N[C@@]2(C=C3CCCCC3n3c(=O)n(-c4ccccc4)c(=O)n32)C1 (stereo partly drawn) returned UHRF1 MBD2 ctr 0, MBD2 DNA inh 1 and PRMT1 inh 6.
Screening Cc1ccc(S(=O)(=O)NC2=NCN(CCOC(=O)c3ccccc3)CN2)cc1 returned UHRF1 MBD2 ctr 2, PfG6PD inh 3, PfM18AAP inh -2, MBD2 DNA inh -1 and PRMT1 inh -3.
O=C(Nc1ccc(-c2nc3ncccc3o2)cc1)c1ccc([N+](=O)[O-])o1 was read as UHRF1 MBD2 ctr 40*, PfG6PD inh -11, PfM18AAP inh 4, MBD2 DNA inh -2 and PRMT1 inh -2.
Screening COC(=O)C1=C(C)N(C)C(=NCc2ccccc2C(F)(F)F)NC1c1cccc(F)c1 (stereo not drawn) returned UHRF1 MBD2 ctr -1, MBD2 DNA inh 1 and PRMT1 inh -2.
For Cc1ccc(C)c2[nH]c(=O)c(CN(Cc3nnnn3C3CCCCC3)CC3CCCO3)cc12 (stereo not drawn) the results were UHRF1 MBD2 ctr -2, PfG6PD inh 22, PfM18AAP inh 9, MBD2 DNA inh 1 and PRMT1 inh 1.
Screening O=C1/C(=C/c2ccco2)CCc2ccccc21 returned UHRF1 MBD2 ctr 3, PfG6PD inh 9, PfM18AAP inh 13, MBD2 DNA inh -1 and PRMT1 inh 7.
`CCCCSc1nc2[nH]ncc2c(=O)[nH]1` gave UHRF1 MBD2 ctr 68*, PfG6PD inh -7, PfM18AAP inh 3, MBD2 DNA inh -6 and PRMT1 inh -1.
`C=CCn1c(SCC(=O)Nc2cc(C)cc(C)c2)nnc1-c1cnccn1` gave UHRF1 MBD2 ctr -6, PfG6PD inh 25, PfM18AAP inh 10, MBD2 DNA inh -10 and PRMT1 inh 2.
Screening O=C(CSC1=NCCS1)Nc1ccccc1F returned UHRF1 MBD2 ctr 0, PfG6PD inh -10, PfM18AAP inh -6, MBD2 DNA inh 3 and PRMT1 inh 22*.
`CCOC(=O)N1CCN(C(=O)C[C@H]2C[C@@]3(C(=O)OC)C(=C[C@H](C(C)C)O[C@@H]3C3CC3)N(Cc3ccc4c(c3)OCO4)C2=O)CC1` gave UHRF1 MBD2 ctr 0, MBD2 DNA inh -7 and PRMT1 inh 2.
O=[N+]([O-])c1ccccc1-c1ccc(C(=S)N2CCN(c3ccccc3)CC2)o1 was read as UHRF1 MBD2 ctr -6, PfG6PD inh 49, PfM18AAP inh 0, MBD2 DNA inh -5 and PRMT1 inh 0.
For FC(F)(F)c1ccc(Cn2ccc3ccc(-c4ccc5ccn(Cc6ccccc6)c5c4)cc32)cc1 the results were UHRF1 MBD2 ctr -2, MBD2 DNA inh -9 and PRMT1 inh 3.
COc1cc(OC)c(NC(=S)NCc2ccccc2)cc1Cl was read as UHRF1 MBD2 ctr 65*, PfG6PD inh 1, PfM18AAP inh 7, MBD2 DNA inh 3 and PRMT1 inh 7.
`COc1ccc(C(=O)NCCS(=O)(=O)N2CCC3(CC2)OCCO3)cc1` gave UHRF1 MBD2 ctr -1, PfG6PD inh -1, MBD2 DNA inh -3 and PRMT1 inh -2.
For O=C(CNS(=O)(=O)c1ccc(F)cc1)N1CCN(c2ccccn2)CC1 the results were UHRF1 MBD2 ctr 2, MBD2 DNA inh 3 and PRMT1 inh -1.
`Clc1cccc(Cl)c1C1Nc2cccc3cccc(c23)N1` gave UHRF1 MBD2 ctr -3, PfG6PD inh 26, PfM18AAP inh 4, MBD2 DNA inh -6 and PRMT1 inh 31*.
For Cc1ccc(-n2c(Cc3cccn3C)nnc2SCC(=O)NCc2ccc3c(c2)OCO3)cc1 the results were UHRF1 MBD2 ctr -2, PfG6PD inh -10, PfM18AAP inh 30*, MBD2 DNA inh -7 and PRMT1 inh -2.
C=CCNC(=S)N1C[C@H]2CON(C)[C@H]2C[C@H]1c1ccccc1Br was read as UHRF1 MBD2 ctr 2, MBD2 DNA inh -1 and PRMT1 inh -9.
`Cc1ccc(S(=O)(=O)N2CCCCC2)cc1NC(=O)c1cc(F)c(F)c(F)c1F` gave UHRF1 MBD2 ctr 22*, PfG6PD inh -3, MBD2 DNA inh 10 and PRMT1 inh -4.
Screening O=C(CSc1ncn[nH]1)NCc1ccccc1Cl returned UHRF1 MBD2 ctr -3, PfG6PD inh 2, PfM18AAP inh 29*, MBD2 DNA inh 3 and PRMT1 inh -2.
`COc1cccc(CN2CC(C(=O)N(C)Cc3nc4ccc(F)cc4[nH]3)CCC2=O)c1` (stereo not drawn) gave UHRF1 MBD2 ctr 25*, PfG6PD inh 1, PfM18AAP inh -1, MBD2 DNA inh 0 and PRMT1 inh -3.
For COc1ccc(/C(C)=N/Nc2ccc(C(=O)O)cc2)cc1OC the results were UHRF1 MBD2 ctr -1, PfG6PD inh 12, PfM18AAP inh 29*, MBD2 DNA inh -2 and PRMT1 inh 2.
Cc1ccnc(NC(=S)NC(=O)/C=C/c2ccco2)c1 was read as UHRF1 MBD2 ctr 1, PfG6PD inh 1, PfM18AAP inh 13, MBD2 DNA inh 0 and PRMT1 inh 23*.
For O=c1[nH]c2ccc(S(=O)(=O)N3CCCC3)cc2o1 the results were UHRF1 MBD2 ctr -1, MBD2 DNA inh 0 and PRMT1 inh -5.
COc1cccc(Nc2ccc(N3CCCCC3)cc2)c1OC was read as UHRF1 MBD2 ctr 2, PfG6PD inh 47, MBD2 DNA inh 3 and PRMT1 inh 24*.
